Screening results as filed in PubChem BioAssay.
Shown are actives, neighbours in structure and some others; about 10% of the full set was active somewhere.
GPT2 inh: GPT2 alanine aminotransferase inhibition. Recombinant GPT2, coupled pyruvate oxidase/HRP Amplex Red fluorescence. actives 0.25% (n = 100,000). Potency, µM (doses to about 57.7 µM), inactives show at the highest dose activity change, negative = inhibition, actives largely listed as inhibitors. Q8TD30. AID 1671188; further: on the % scale 0 is the no-effect control and ±100 the full control effect; nearly all actives have a fitted effect of over 60% in size
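Fluorescence of coupled pyruvate oxidase/HRP/Amplex Red system (50uM Amplex, 30 min, dark) reports pyruvate formed by GPT2. Enzyme reaction: 10ng/uL GPT2, 2mM L-alanine, 250uM a-KG, 30 min room temperature, pH 7.5; 50uM AOA control.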
3T3 cytotox: kills NIH 3T3 cells; NIH 3T3 viability, CellTiter-Glo ATP luminescence, 48-72 h; actives 4.3% (n = 94,000); Potency, µM (titrated, usually from 96.7 µM), for the others: top-dose activity change, negative = cytotoxicity, hits mostly inhibitors; AID 1345082; further: on the % scale 0 is the no-effect control and ±100 the full control effect; nearly all actives have a fitted effect of over 55% in size
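ATP-dependent luminescence (CellTiter-Glo) served as the viability signal for NIH 3T3 cells treated with compound for 48 or 72 hr at 37 °C.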
hNpr1 antagonist: blocks ANP-stimulated signaling of human Npr1 receptor; P16066; HEK293 hNpr1 GloSensor cGMP, ANP-stimulated luminescence; Potency, µM (top dose mostly 46.3 µM), without a hit: at the highest dose activity change, negative = inhibition, most hits filed as inhibitors; actives 1.6% (n = 76,000); AID 1347048; calls by dose curve; further: on the % scale 0 is the no-effect control and ±100 the full control effect; nearly all actives have a fitted effect of over 60% in size
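Compound pre-incubated 30 min at room temperature on GloSensor-loaded HEK293 cells stably carrying hNpr1 and the pGS-40F cGMP biosensor. Stimulation uses hNppA at 0.1 nM final; luminescence is taken at baseline and 20 min post-agonist.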
Luciferase inh: Photinus pyralis luciferase inhibition; P08659; Potency, µM (top dose mostly 115 µM), actives largely listed as inhibitors; purified P. pyralis luciferase, luminescence, biochemical; AID 1347043; actives 2.5% (n = 76,000); further: on the % scale 0 is the no-effect control and ±100 the full control effect; nearly all actives have a fitted effect of over 65% in size
Target sequence (P08659 whole entry, looked up): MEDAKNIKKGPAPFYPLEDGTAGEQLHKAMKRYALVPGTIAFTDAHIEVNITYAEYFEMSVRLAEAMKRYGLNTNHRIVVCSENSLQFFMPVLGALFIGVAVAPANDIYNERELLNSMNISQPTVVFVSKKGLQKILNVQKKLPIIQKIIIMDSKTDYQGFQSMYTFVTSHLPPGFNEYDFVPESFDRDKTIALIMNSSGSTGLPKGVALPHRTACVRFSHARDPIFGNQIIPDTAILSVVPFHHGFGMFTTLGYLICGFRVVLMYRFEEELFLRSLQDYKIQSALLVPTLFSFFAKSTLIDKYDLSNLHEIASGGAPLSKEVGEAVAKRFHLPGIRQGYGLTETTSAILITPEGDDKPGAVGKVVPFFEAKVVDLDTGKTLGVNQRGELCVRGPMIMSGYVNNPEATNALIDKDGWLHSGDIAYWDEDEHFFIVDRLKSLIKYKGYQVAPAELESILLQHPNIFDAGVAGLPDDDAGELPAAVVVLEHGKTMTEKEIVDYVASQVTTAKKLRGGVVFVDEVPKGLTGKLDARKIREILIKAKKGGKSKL
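Luminescence read by CCD imaging after purified firefly luciferase (10nM final) was added to substrate buffer holding 10uM D-luciferin and 10uM ATP, pH 7.5, pre-dosed with compound.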
HEK cytotox: HEK 293 cell cytotoxicity; Potency, µM (series often up to 115 µM), inactives show top-dose activity change, negative = cytotoxicity, hits mostly inhibitors; actives 6.6% (n = 94,000); HEK 293 viability, ATP luminescence (CellTiter-Glo), 48-72 h; further: on the % scale 0 is the no-effect control and ±100 the full control effect; nearly all actives have a fitted effect of over 60% in size
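HEK 293 cells at 250 cells/well were exposed to compounds by pintool transfer for 48 or 72 hr at 37 degree Celsius, 5% CO2. Viability was read as ATP-coupled luminescence with CellTiter-Glo after 10 min at room temperature.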
Npr1 antag conf: hNpr1 antagonism, confirmation assay; AID 1347044; shares compounds with hNpr1 antagonist; Potency, µM (doses to about 57.6 µM), inactives show at the top dose activity change, negative = inhibition, usual class: inhibitors; HEK293 hNpr1 cGMP GloSensor luminescence, ANP-stimulated; actives 76% (n = 1,400); calls by dose curve; further: nearly all actives have a fitted effect of over 70% in size
NPR2 antag: antagonizes human Npr2, subtype selectivity check; shares compounds with hNpr1 antagonist; HEK293 hNpr2 GloSensor cGMP luminescence, CNP-stimulated; Potency, µM (series often up to 57.6 µM), without a hit: top-dose activity change, negative = inhibition, actives largely listed as inhibitors; actives 67% (n = 1,400); AID 1347046; calls by dose curve; further: nearly all actives have a fitted effect of over 70% in size
FLuc counter: counter-screen for Npr1 antagonists: firefly luciferase inhibitors | shares compounds with hNpr1 antagonist | purified FLuc enzyme, luminescence, Km substrate | Potency, µM (top dose mostly 57.6 µM), without a hit: top-dose activity change, negative = inhibition, usual class: inhibitors | actives 0.7% (n = 1,400) | AID 1347047; further: 0% is about no effect
GloSensor ctrl: control cell line activity, Npr1 antagonist counter-screen. AID 1347051. actives 69% (n = 1,400). Potency, µM (highest dose often 57.6 µM), inactives show at the highest dose activity change, negative = inhibition, usual class: inhibitors. shares compounds with hNpr1 antagonist. HEK293 GloSensor cGMP, SNP-stimulated, luminescence; calls by dose curve; further: on the % scale 0 is the no-effect control and ±100 the full control effect; nearly all actives have a fitted effect of over 70% in size
* = called active by the depositor; i = inactive; ? = inconclusive; nt = no result shown; [ ] = another dose, or the depositor's remark. Unless noted, the call rests on the fitted dose curve; in most records, active means well fitted curve in the direction sought with a large enough effect; inconclusive means small, poorly fitted or top-dose-only effect, or another doubt; inactive means no such curve, though single readings can be large; an effect the other way counts as inactive or inconclusive. Potency means the concentration at half of the fitted maximal effect.

SMILES	GPT2 inh	3T3 cytotox	hNpr1 antagonist	Luciferase inh	HEK cytotox	Npr1 antag conf	NPR2 antag	FLuc counter	GloSensor ctrl
O=C(NCCCc1ccccc1)c1nc2cccnc2n(Cc2ccccc2)c1=O	i	?	nt	nt	?	nt	nt	nt	nt
COc1ccccc1C(=O)N1CCN(C(=O)c2nnn3c2COC(c2ccc(Cl)cc2)C3)CC1 (centres undefined)	i	?	-27%	i	?	nt	nt	nt	nt
COc1ccc(C2Cn3nnc(C(=O)N4CCN(C(=O)c5cc(F)ccc5F)CC4)c3CO2)cc1 (centres undefined)	i	-27%	?	i	?	19µM*	19µM*	4%	19µM*
COc1ccc(NC(=O)N2CCCC(c3noc(COc4ccccc4)n3)C2)c(C)c1 (centres undefined)	?	-52%	?	i	?	24µM*	?	0%	22µM*
CCCCOc1ccc(C(=O)N2CCC(Cc3nc(-c4ccccc4)no3)CC2)cc1	i	?	10µM*	i	?	17µM*	14µM*	4%	12µM*
O=C(NCc1cccs1)C1CN(C2CCCC2)C(=O)N1 (centres undefined)	i	-12%[138 µM]	nt	nt	i	nt	nt	nt	nt
Cc1ccccc1SC1CCN(c2cc(C3CC(O)C3)ncn2)CC1 (centres undefined)	i	?	2.8µM*	i	?	4.8µM*	6.1µM*	1%	3.9µM*
CC(C)c1noc(-c2cccn3c(CNC(=O)c4cccc(F)c4)nnc23)n1	5%	1%	-2%	i	i	nt	nt	nt	nt
CN(C)C(=O)c1cccnc1OC1CCN(CCc2ccccc2)CC1	i	-5%	1%	i	-15%	nt	nt	nt	nt
COc1ccc2ccc(OCc3nc(C(=O)N4CCNC(=O)C4C)co3)cc2c1 (centres undefined)	?	?	11µM*	i	?	24µM*	22µM*	-5%	22µM*
COc1cccc(-c2noc(CC3CCN(C(=O)c4ccc(F)c(F)c4)CC3)n2)c1	i	?	6.3µM*	i	?	4.8µM*	9.7µM*	0%	6.1µM*
O=C(c1cc(Cl)ccc1F)N1CCC(Cc2nc(-c3ccc(F)cc3)no2)CC1	i	?	3.2µM*	i	?	4.3µM*	5.4µM*	4%	4.3µM*
O=C(NCc1ccc(N2CCOCC2)cc1)c1cc2c(s1)CN(C1CC1)C2	i	?	0%	i	-28%	nt	nt	nt	nt
O=C(c1ccc2c(c1)OCO2)N1CCn2c(nn(-c3ccc(C(F)(F)F)cc3)c2=O)C1	i	?	nt	nt	?	nt	nt	nt	nt
CC(C)C(=O)N1CCC(Oc2ccccc2-c2nc(-c3cnccn3)no2)C1 (centres undefined)	i	-3%	5%	i	0%	nt	nt	nt	nt
COCCN1C(=O)[C@@H]2C[C@@H](CN2Cc2cccnc2)Oc2ccccc21	?	?	2%[70.6 µM]	i	-21%[172 µM]	nt	nt	nt	nt
COc1ccc(-c2nccc3c(=O)cc(N4CCN(C)CC4)oc23)cn1	1%[88.5 µM]	?	-1%[70.6 µM]	i	i	nt	nt	nt	nt
COc1ccc(C2Cn3nnc(C(=O)N4CCN(C(=O)Cc5cccc(F)c5)CC4)c3CO2)cc1 (centres undefined)	i	i	?	i	?	22µM*	24µM*	1%	19µM*
C/C=C/C=C/C=C/C(=O)OC1C=C(C=O)C(O)(C(=O)O)C2(C)CCCC(C)(C)C12 (centres undefined)	-9%[27.3 µM]	nt	nt	nt	nt	nt	nt	nt	nt
COc1ccc(-c2noc(CC3CCN(C(=O)C4CCN(C(=O)c5ccccc5)CC4)CC3)n2)cc1	i	?	8.9µM*	i	?	19µM*	17µM*	0%	12µM*
COCC(=O)N1CCN(C(=O)c2cccc(-c3ccccc3OC)c2)CC1	-2%	0%	nt	nt	i	nt	nt	nt	nt
COc1cccc(-c2noc(CC3CCN(C(=O)c4ccc(C)cc4)CC3)n2)c1	1%	?	3.5µM*	i	?	4.8µM*	5.4µM*	2%	4.3µM*
COc1ccccc1N1CCN([C@@H]2[C@H](O)[C@H](CO)O[C@@H]2CN(Cc2ccc(F)cc2)Cc2ccc(F)cc2)CC1	2%	32µM*	?	i	28µM*	?	14µM*	0%	-24%
COc1ccccc1C(=O)N1CCC2(CC1)CC(O)CCO2 (centres undefined)	i	-10%	nt	nt	1%	nt	nt	nt	nt
O=C(NCCOc1ccccc1)c1cnc2n1CCN(Cc1c[nH]c3ccccc13)CC2	-7%[88.5 µM]	?	?	i	100µM*	31µM*	?	4%[86.2 µM]	35µM*
SMILES	GPT2 inh	3T3 cytotox	hNpr1 antagonist	Luciferase inh	HEK cytotox	Npr1 antag conf	NPR2 antag	FLuc counter	GloSensor ctrl
O=C(Cc1ccccc1Cl)N1CCC(Cc2nc(-c3ccc(F)cc3)no2)CC1	3%	?	16µM*	i	?	12µM*	15µM*	4%	11µM*
Cc1cc(Cn2cc3c4c(cccc42)[C@H](CC(C)C)N[C@H](C(=O)N2CCN(C)CC2)C3)no1	1%	?	2%	i	?	nt	nt	nt	nt
O=C(NC1CCN(c2nccc(Nc3ccccc3Cl)n2)CC1)c1cccc(Cl)c1	i	?	nt	nt	?	nt	nt	nt	nt
COCC(=O)N1CCCC1C(=O)N1CCC2(CC1)CC(=O)Nc1ccccc1O2 (centres undefined)	i	-5%	nt	nt	-12%	nt	nt	nt	nt
Cc1nn2c(c1-c1ccnn1C(C)C)N(Cc1ccc(C(=O)O)s1)CCC2	-15%[88.5 µM]	13µM*	16µM*	i	?	11µM*	11µM*	0%[86.2 µM]	14µM*
Cc1ccccc1-c1cnc2[nH]cc(CC(=O)Nc3cccnc3)c2c1	-7%[88.5 µM]	?	16µM*	i	?	25µM*	31µM*	-3%[86.2 µM]	22µM*
COc1cccc(-c2noc(CC3CCN(C(=O)c4ccc(C)cc4C)CC3)n2)c1	i	?	11µM*	i	35µM*	11µM*	11µM*	0%	9.7µM*
COc1cccc(CN2CCc3c(cc(C(=O)N4CCOCC4)n3C)C2)c1	i	-8%	0%	i	-9%	nt	nt	nt	nt
